Most compounds without a hit are left out; they make up all but 11% or so of the library.
HPGD inh: blocks human HPGD enzyme activity. AID 894. purified HPGD, NADH fluorescence kinetic, PGE2 substrate. Potency, µM, hits mostly inhibitors. P15428. actives 4.3% (n = 150,000); active = well fitted inhibition curve with a large enough effect, not every such curve was filed as active; inconclusive = small, poorly fitted or top-dose-only effect, or another doubt; inactive = no such curve, though single readings can be large or run the other way
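NADH formation kinetics: reaction with 30 uM PGE2 and 1 mM NAD+ (final), 20 nM enzyme, Tris-HCl pH 8 with Tween 20, after 15 min compound preincubation at room temperature. Fluorescence change, last versus first of five reads.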
CBFb-RUNX1 inh: CBF-beta/RUNX1 interaction disruption; Q01196+Q13951; AlphaScreen CBFb-His/RUNX1-biotin binding, biochemical; Potency, µM (series often up to 59.8 µM), usual class: inhibitors; 230,000 tested, under 10 active
Target sequence (Q01196 whole entry, looked up): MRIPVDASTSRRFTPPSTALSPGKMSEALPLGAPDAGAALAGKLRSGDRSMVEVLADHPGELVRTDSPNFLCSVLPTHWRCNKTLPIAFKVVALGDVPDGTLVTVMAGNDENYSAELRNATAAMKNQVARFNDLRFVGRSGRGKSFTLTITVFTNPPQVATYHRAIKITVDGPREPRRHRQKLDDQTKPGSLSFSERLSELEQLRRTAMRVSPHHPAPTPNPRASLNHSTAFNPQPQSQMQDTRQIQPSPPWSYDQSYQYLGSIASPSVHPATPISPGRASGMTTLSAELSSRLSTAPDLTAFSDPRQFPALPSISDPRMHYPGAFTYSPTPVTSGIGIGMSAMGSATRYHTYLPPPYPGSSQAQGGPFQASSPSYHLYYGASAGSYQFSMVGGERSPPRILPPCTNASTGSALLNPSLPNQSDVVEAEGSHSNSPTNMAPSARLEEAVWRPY
Target sequence (Q13951 whole entry, looked up): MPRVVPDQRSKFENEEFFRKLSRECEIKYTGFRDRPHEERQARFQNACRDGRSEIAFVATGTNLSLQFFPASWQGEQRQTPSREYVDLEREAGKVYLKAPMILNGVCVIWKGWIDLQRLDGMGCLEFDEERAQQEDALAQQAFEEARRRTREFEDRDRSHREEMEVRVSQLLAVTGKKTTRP
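CBFb-His/RUNX1-biotin, 30 nM each, preincubated 20 min RT; compound 15 min RT; Ni + streptavidin beads 50 ng each, 90 min RT; AlphaScreen read.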
PNC inhibitor: blocks assembly of the perinucleolar compartment; activity change (PNC), negative = inhibition, % at 10 µM; PC3M PTB-GFP, PNC prevalence imaging, 16 h; hits give low values; AID 2417; actives 3.1% (n = 140,000);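 active = readout at or below -70, meaning at least 70% loss of cells showing the perinucleolar compartment, a nuclear body marking cancer cells; inconclusive = readout between -30 and a set limit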
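PC3M cells stably expressing PTB-GFP, 750–1000 cells/well, treated 16 h at 37 °C with compound (23 nl of library stock), in duplicate. After paraformaldehyde fixation and Hoechst stain, imaged at 20x; PNC prevalence scored by image analysis.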
ALDH1A1 inh: inhibitors of human aldehyde dehydrogenase 1A1 | actives 7.3% (n = 220,000) | Purified ALDH1A1, NADH fluorescence, propionaldehyde substrate | Potency, µM (titrated, usually from 75.3 µM), hits mostly inhibitors; active = well fitted inhibition curve with a large enough effect, not every such curve was filed as active; inconclusive = small, poorly fitted or top-dose-only effect, or another doubt; inactive = no such curve, though single readings can be large or run the other way
HTT ATP protect: cytoprotection in Huntington HTT-Q103 PC12 cell model | PC12 HTT-Q103 induced, cytoprotection, ATP luminescence, 40 h | Potency, µM (highest dose often 56.4 µM), usual class: activators | actives 0.14% (n = 230,000); note: nearly all actives have a fitted effect of over 45% in size
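Stable PC12 Q103-GFP cells in serum-supplemented, phenol red-free DMEM; induction by tebufenozide at 100 nM final; compound dose series; cell viability quantified luminescently from ATP.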
HttQ103 aggreg: inhibitors of mutant huntingtin aggregate formation in PC12 cells. actives 1.1% (n = 220,000). Potency, µM (titrated, usually from 46.1 µM), actives largely listed as inhibitors. PC12 HttQ103-GFP aggregates, Acumen cytometry, 40 h; note: nearly all actives have a fitted effect of over 60% in size
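Quantitative HTS on tebufenozide-induced (100 nM) PC12 cells stably expressing polyQ103 Huntingtin exon 1–GFP. Reduction of bright GFP aggregates, detected by laser scanning cytometry after lysis, identified actives across the titration.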
A number is an active result; ! = not active in a repeat; [ ] = remark or other dose. Unless noted, calls come from the whole dose curve; as a rule, active = well fitted curve in the direction sought with a large enough effect; inconclusive = small, poorly fitted or top-dose-only effect, or another doubt; inactive = no such curve, though single readings can be large; an effect the other way counts as inactive or inconclusive.

What do the screens show for `COc1cc(C2c3c(oc4ccccc4c3=O)C(=O)N2Cc2ccco2)ccc1O` (stereo not drawn)?
HPGD inh: inactive; CBFb-RUNX1 inh: inactive; PNC inhibitor: inactive; ALDH1A1 inh: inconclusive; HTT ATP protect: inactive; HttQ103 aggreg: inactive

Results for Cc1ccccc1-n1c(=O)cc(N2CCc3ccccc32)[nH]c1=O ?
HPGD inh: inactive; CBFb-RUNX1 inh: inactive; PNC inhibitor: -108.4; ALDH1A1 inh: inconclusive; HTT ATP protect: inactive[10 µM]; HttQ103 aggreg: inactive

Results for Cc1cc(C)c(C)c(S(=O)(=O)NCc2ccc(C(=O)N3CCCCC3)cc2)c1C ?
HPGD inh: 2µM; CBFb-RUNX1 inh: inactive; PNC inhibitor: inactive; ALDH1A1 inh: inconclusive; HTT ATP protect: inactive[10 µM]; HttQ103 aggreg: inactive

How did COc1ccc(N/C(=C(/C(Cl)=C(Cl)Cl)[N+](=O)[O-])n2nnc3ccccc32)cc1 do in these assays?
HPGD inh: inactive; CBFb-RUNX1 inh: inactive; PNC inhibitor: inactive; ALDH1A1 inh: 16µM; HTT ATP protect: inactive; HttQ103 aggreg: inactive

What do the screens show for `CCOC(=O)c1oc2ccccc2c1CSc1nnnn1-c1ccccc1`?
HPGD inh: inactive; CBFb-RUNX1 inh: inactive; PNC inhibitor: inactive; ALDH1A1 inh: 6.31µM; HTT ATP protect: inactive; HttQ103 aggreg: inconclusive

Results for CC(C)c1nnc(SCC(=O)Nc2ccc3c(c2)OCO3)n1C ?
HPGD inh: inactive; CBFb-RUNX1 inh: inactive; PNC inhibitor: -100; ALDH1A1 inh: inactive; HTT ATP protect: inactive[10 µM]; HttQ103 aggreg: inactive

What do the screens show for `Cc1ccc(S(=O)(=O)N(C)c2ccc(OCC(=O)Nc3nnc(C4CC4)s3)cc2)cc1`?
CBFb-RUNX1 inh: inactive; ALDH1A1 inh: inconclusive; HTT ATP protect: inactive; HttQ103 aggreg: inactive

How did COC(=O)N/N=C/c1cc(Cl)c(OCc2ccc(F)cc2)c(OC)c1 do in these assays?
HPGD inh: inactive; CBFb-RUNX1 inh: inactive; PNC inhibitor: -86.6; ALDH1A1 inh: inactive; HttQ103 aggreg: inactive

What do the screens show for `O=C(CSc1ccc(F)cc1)N1CCN(S(=O)(=O)c2ccccc2)CC1`?
CBFb-RUNX1 inh: inactive; ALDH1A1 inh: 2.8µM; HTT ATP protect: inactive; HttQ103 aggreg: inactive

Results for COc1cc(-c2nn3c(-c4ccco4)nnc3s2)cc(OC)c1OC ?
HPGD inh: inactive; CBFb-RUNX1 inh: inactive; PNC inhibitor: inactive; ALDH1A1 inh: inactive; HTT ATP protect: inactive; HttQ103 aggreg: inactive

What do the screens show for `O=C(NCc1cccs1)c1csc2ccccc12`?
HPGD inh: inconclusive; CBFb-RUNX1 inh: inactive; PNC inhibitor: inactive; ALDH1A1 inh: inactive; HTT ATP protect: inactive[10 µM]; HttQ103 aggreg: inactive

Results for CN(c1nccc(=O)[nH]1)C1CCN(c2nc3ccccc3n2Cc2ccc(F)cc2)CC1 ?
HTT ATP protect: inactive; HttQ103 aggreg: inactive

What do the screens show for `CC(C)(O)CC[C@@H](O)[C@](C)(O)[C@H]1CC[C@@]2(O)C3=CC(=O)[C@@H]4C[C@@H](O)[C@@H](O)C[C@]4(C)C3CC[C@]12C` (stereo partly drawn)?
CBFb-RUNX1 inh: inactive; ALDH1A1 inh: inactive; HTT ATP protect: inactive[10 µM]; HttQ103 aggreg: inactive[9.22 µM]

Results for Cc1cc(C)nc(NS(=O)(=O)c2ccc(NC(=O)CCN3C(=O)c4ccccc4C3=O)cc2)n1 ?
HPGD inh: inactive; CBFb-RUNX1 inh: inactive; PNC inhibitor: inconclusive; ALDH1A1 inh: inactive; HTT ATP protect: inactive; HttQ103 aggreg: inactive

Results for COCCN=c1scc(-c2cccs2)n1/N=C/c1ccc(O)c(O)c1O ?
CBFb-RUNX1 inh: inactive; PNC inhibitor: inconclusive; ALDH1A1 inh: 1.12µM; HTT ATP protect: inactive[10 µM]; HttQ103 aggreg: inactive

How did O=C(CNc1ccc(Br)cc1)NNC1=NCCC1 do in these assays?
HPGD inh: inactive; CBFb-RUNX1 inh: inactive; PNC inhibitor: -113; ALDH1A1 inh: inactive; HttQ103 aggreg: inactive

How did Cc1cc(C)nc(NS(=O)(=O)c2ccc(NC(=O)C3(c4ccccc4)CCCC3)cc2)n1 do in these assays?
CBFb-RUNX1 inh: inactive; PNC inhibitor: -115.2; ALDH1A1 inh: inactive; HTT ATP protect: inactive[10 µM]; HttQ103 aggreg: inactive

Results for S=c1nc(-c2cc(Cl)cc(Cl)c2)[nH][nH]1 ?
CBFb-RUNX1 inh: inactive; ALDH1A1 inh: 11µM; HTT ATP protect: inactive[10 µM]; HttQ103 aggreg: inactive[9.22 µM]

How did O=c1c(C(c2ccc(Br)cc2)c2c(O)nc3n(c2=O)CCS3)c(O)nc2n1CCS2 do in these assays?
CBFb-RUNX1 inh: inactive; HTT ATP protect: inactive[10 µM]; HttQ103 aggreg: inactive[9.22 µM]

What do the screens show for `Cc1ccc(C2=NN(S(C)(=O)=O)C(c3cccs3)C2)cc1` (stereo not drawn)?
HPGD inh: inactive; CBFb-RUNX1 inh: inactive; PNC inhibitor: inactive; ALDH1A1 inh: inactive; HTT ATP protect: inactive; HttQ103 aggreg: inactive

What do the screens show for `CCC(c1nnnn1CCOC)N1CCN(C(=O)c2ccco2)CC1` (stereo not drawn)?
HPGD inh: inactive; CBFb-RUNX1 inh: inactive; PNC inhibitor: inactive; ALDH1A1 inh: inconclusive; HTT ATP protect: inactive; HttQ103 aggreg: inactive

What do the screens show for `CO[C@H](C(=O)[C@@H](O)[C@@H](C)O)C1Cc2cc3cc(O[C@H]4C[C@@H](O[C@H]5C[C@@H](O)[C@H](O)[C@@H](C)O5)[C@@H](O)[C@@H](C)O4)c(C)c(O)c3c(O)c2C(=O)[C@H]1O[C@H]1C[C@@H](O[C@H]2C[C@@H](O[C@H]3C[C@](C)(O)[C@H](O)[C@@H](C)O3)[C@H](O)[C@@H](C)O2)[C@H](O)[C@@H](C)O1` (stereo partly drawn)?
HTT ATP protect: inactive; HttQ103 aggreg: 0.224µM

How did COc1cccc(-c2nc(N(C)Cc3ccco3)c3ccccc3n2)c1 do in these assays?
ALDH1A1 inh: inactive; HTT ATP protect: inactive

Results for Cc1occc1C(=O)NN1C(=O)C2C3CCC(O3)C2C1=O (stereo not drawn) ?
HPGD inh: inactive; CBFb-RUNX1 inh: inactive; PNC inhibitor: -102.2; ALDH1A1 inh: inactive; HttQ103 aggreg: inactive

What do the screens show for `CC(=O)N(O)[C@@H]1c2cc(C#N)ccc2OC(C)(C)[C@H]1O`?
HPGD inh: inactive; CBFb-RUNX1 inh: inactive; ALDH1A1 inh: inactive; HTT ATP protect: inactive

Results for COc1ccc(C2=NOC(C(=O)Nc3cccnc3)C2)cc1 (stereo not drawn) ?
HPGD inh: inactive; CBFb-RUNX1 inh: inactive; PNC inhibitor: -102; ALDH1A1 inh: inactive; HTT ATP protect: inactive; HttQ103 aggreg: inactive

What do the screens show for `O=S(=O)(O)c1ccc2c(N=Nc3cccc4ccccc34)c(O)c(S(=O)(=O)O)cc2c1`?
HPGD inh: inactive; ALDH1A1 inh: inconclusive; HTT ATP protect: inactive[10 µM]

What do the screens show for `COc1cccc(Cn2c(=O)c(C)nc3cnc(N4CCOCC4)nc32)c1`?
HPGD inh: inactive; ALDH1A1 inh: inconclusive; HTT ATP protect: inactive

What do the screens show for `CC(C)=C1C(=O)NN(c2ccc(C)c(Cl)c2)C1=O`?
HPGD inh: 15.8µM; CBFb-RUNX1 inh: inconclusive; PNC inhibitor: inactive; ALDH1A1 inh: inactive; HTT ATP protect: inactive[10 µM]; HttQ103 aggreg: inactive

Results for O=C(O)CCNCC(=O)O ?
HPGD inh: inactive; ALDH1A1 inh: inactive[13.5 µM]; HTT ATP protect: inactive[10 µM]
